Screening results deposited in PubChem BioAssay by Broad Institute.
RAD52 inh = inhibitors of human RAD52 DNA annealing | P43351 | recombinant RAD52 DNA annealing, FRET fluorescence | inhibition, % at 18.7 µM | hit rate 0.46% among 360,000 | AID 651710;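 active = every replicate showing at least 50% inhibition; inconclusive = mean inhibition at least 50% but not in every replicate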
NSD2 HMT inh = blocks human histone methyltransferase NSD2 | O96028 | NSD2 peptide methylation, AlphaScreen, 120 min | inhibition, % at 12.5 µM | hit rate 0.54% among 310,000 | AID 743445; in the data active = inhibition above about 50%
AF4-AF9 inh = blocks AF4 peptide binding to human AF9; hit rate 0.47% among 350,000; AID 651704; P42568; AlphaScreen, biotin-AF4 peptide binding to FLAG-AF9; inhibition, % at 10 µM;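 active = every replicate reaching a set inhibition limit, whatever the replicate mean, cut at about 25% in these data; inconclusive = mean inhibition reaches that limit but some replicates miss it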;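 note: 0% = plate neutral control median and 100% = total signal loss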
Casp6 inh = blocks human caspase-6 cleavage activity | purified caspase-6, Z-VEID-R110 cleavage fluorescence | inhibition, % at 12.5 µM | hit rate 0.53% among 350,000;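 active = mean inhibition across replicates at least about 35%, with every replicate also reaching that limit, limit read from the data; inconclusive = only one of the two criteria met; inactive = neither criterion met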;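 note: 0% = median of neutral control wells and 100% = no fluorescence left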
miR122 inh = miR-122 inhibition in Huh7 cells; hit rate 0.3% among 340,000; AID 602342; activation (reporter increase), % at 12.5 µM; Huh7 miR-122 Renilla luciferase sensor, 48 h; neutral wells = 0, positive control = 100;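 active = mean replicate activation score at least 90 and every replicate individually at or above 90; inconclusive = only one of the two criteria met; inactive = neither criterion met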;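 note: higher luciferase means less miR-122 activity so hits act as miR-122 inhibitors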
Alpha interfer = counter-screen: AlphaScreen signal interference | shares compounds with AF4-AF9 inh | signal luminescence | AC50, µM (doses to about 12 µM), for inactives: top-dose activity change, negative = inhibition | hit rate 45% among 530 | AID 720494; cut-off not given, nearly all actives have AC50 up to about 14 µM
An asterisk follows results filed as active; ? = inconclusive; . = no result given; ! = repeats disagree; [ ] = remark or other dose. Sampled rows, rich in hits. Any-hit rate of the full collection: about 1.5%.

SMILES	RAD52 inh	NSD2 HMT inh	AF4-AF9 inh	Casp6 inh	miR122 inh	Alpha interfer
Cc1cc(/C=N/n2c(COc3ccccc3C)nc3ccccc3c2=O)c(O)c([N+](=O)[O-])c1	-3	11	32*	-1	.	4%
CCCNC(=O)C[C@H]1CC[C@H]2[C@@H](COc3ccc(NC(=O)c4ccno4)cc3C(=O)N2C)O1	-16	.	0	1	2[16.7 µM]	.
CCn1cc(C(=O)NN)c(=O)c2cc(F)c(N3CCCCC3)cc21	-4	.	1	-2	-5	.
CN1CCN(C(c2ccc(Br)cc2)c2cc(Cl)c3cccnc3c2O)CC1 (configuration not stated)	7	5	84*	-4	-4	2.8µM*
C/C(=N\Nc1nc2ccccc2[nH]1)c1ccc2c(c1)OCO2	-12	6	33*	3	-7	-34%
COc1ccc(NC(=O)Nc2ccc3c(c2)C(=O)N([C@H](C)CO)C[C@@H](C)[C@@H](CN(C)C(=O)Nc2c(C)noc2C)O3)cc1	7	.	-5	0	-7[16.7 µM]	.
CC1CCN(C2=C(NS(=O)(=O)c3ccc(Br)cc3)C(=O)c3ccccc3C2=O)CC1	-2	30	50*	-1	2	-36%
CN1C(=O)c2cc(NC(=O)C3CCCC3)ccc2OC[C@@H]2O[C@H](CC(=O)NCC(F)(F)F)CC[C@H]21	-12	.	-1	4	2[16.7 µM]	.
CSCCC(NC(=O)C1CCCC1)c1nnc2ccccn12 (configuration not stated)	-21	-6	-1	2	-2	.
CN1C(=O)c2cc(NC(=O)Cc3cccs3)ccc2OC[C@@H]2O[C@H](CC(=O)NCC3CCCCC3)CC[C@H]21	-30	.	1	1	7[16.7 µM]	.
CCCn1c(NC(=O)C2CCN(C(=O)c3ccccc3C)CC2)nc2ccccc21	-8	3	1	1	.	.
Fc1ccc2cc(CCO[C@H]3CCCCO3)ncc2c1	-7	.	-4	0	5	.
CN1\C(=C/C=C/C=C/C=[N+](C)C)C(C)(C)c2ccccc21	-92	.	41*	-3	.	9.8µM*
Cc1cccc(C)c1N=Nc1c(C)cc(O)cc1C	1	58*	35*	3	36	10µM*
CNC[C@@H]1Oc2ncc(C3=CCCC3)cc2C(=O)N([C@H](C)CO)C[C@@H]1C	.	.	.	.	-1[16.7 µM]	.
c1cc2c3c(cccc3c1)NC(c1ccc3c(c1)OCO3)N2	-12	4	34*	0	-7	0%
CCOc1cc2nc3c4ccccc4n(C)c3nc2cc1OCC	-11	-30	0	5	.	.
C#CCOCCOCCOCCNc1nc(N2CCN(C(=O)[C@H](CCCCN)n3cc([C@@H](N)C(C)CC)nn3)CC2)nc(N2CCN(C(=O)[C@H](CCCCN)n3cc([C@@H](N)CC(C)C)nn3)CC2)n1 (some centres not stated)	37	.	56*	-324	17	-3%
COc1ccccc1-c1ccc2c(c1)[C@H]1[C@H](CCN1S(=O)(=O)c1ccccc1OC)[C@@H](CO)N2	.	.	.	.	18[16.7 µM]	.
CC(C)(C)NC(=O)C(c1c[nH]c2ccccc12)N(C(=O)Cn1nnc(-c2ccc(Cl)cc2)n1)c1ccccc1F (configuration not stated)	.	-1	.	.	.	.
Cc1noc(C)c1NC(=O)N(C)C[C@H]1Oc2cc(C#CCC3CCCC3)ccc2S(=O)(=O)N([C@@H](C)CO)C[C@@H]1C	5	.	8	0	19[16.7 µM]	.
CCCC(=O)Nc1ccc2c(c1)C(=O)N(C)C[C@@H](OC)[C@H](C)CN(C(=O)Cc1cccnc1)[C@H](C)CO2	-9	.	-1	0	.	.
Cc1ccc(S(=O)(=O)NC(=O)Nc2ccc(N(C)C)cc2)cc1	4	17	35*	27	-2	-28%
Cn1nnnc1SCC(=O)NCc1cccc(C(=O)O)c1	.	0	.	.	-3	.
CC(C)NC(=O)Nc1ccc2c(c1)C(=O)N([C@H](C)CO)C[C@H](C)[C@@H](CN(C)C(=O)Nc1ccc(F)cc1)OCCCC[C@@H](C)O2	-11	.	-3	0	5[16.7 µM]	.
SMILES	RAD52 inh	NSD2 HMT inh	AF4-AF9 inh	Casp6 inh	miR122 inh	Alpha interfer
O=C(Nc1ccc(N2CCCC2)c(Cl)c1)c1ccc([N+](=O)[O-])o1	-2	3	49*	5	.	13µM*
CCOC(=O)c1c(-c2ccccc2)oc2ccc(O)c(CN(C)C)c12	.	.	.	.	9	.
C#CCOCCOCCOCCNc1nc(N2CCN(C(=O)C([C@@H](C)O)n3cc([C@@H](N)CCCCN)nn3)CC2)nc(N2CCN(C(=O)C([C@@H](C)O)n3cc([C@@H](N)CCCCN)nn3)CC2)n1 (some centres not stated)	10	.	39*	-214	3	17%
Fc1ccc(C(c2ccc(F)cc2)N2CCN(C/C=C/c3ccccc3)CC2)cc1	-3	.	34*!	-1	-7	11%
Cc1c(C(=O)NCC(c2ccco2)N(C)C)oc2c(Cl)cccc12 (configuration not stated)	-22	13	?	-2	.	-22%
O=C(C[C@H]1CC[C@@H]2[C@H](COC[C@@H](O)CN2S(=O)(=O)c2ccccc2)O1)NCC1CCCCC1	94*	.	39*	0	1[16.7 µM]	-18%
C(=C1c2ccccc2-c2ccccc21)c1ccccn1	-6	2	19	-4	4	-31%
CCN(CC)c1ccc(N=Cc2cc(Br)ccc2O)cc1	10	-2	46*	-8	.	-2%
COCC(=O)N(C)C[C@@H]1Oc2cc(-c3ccncc3)ccc2S(=O)(=O)N([C@H](C)CO)C[C@H]1C	-4	.	-2	3	1[16.7 µM]	.
CCCCc1nc2cc(C(=O)N3CCC[C@H]3CO)ccc2o1	-11	-5	-1	-1	-4	.
CCOC(=O)C1CCN(C2=C(NS(=O)(=O)c3ccc(Cl)cc3)C(=O)c3ccccc3C2=O)CC1	-18	67*	30*	0	1	1%
CN(C)C(CNC(C(=O)Nc1ccc([N+](=O)[O-])cc1Br)c1ccccc1)c1ccccc1 (configuration not stated)	4	-3	35*	0	.	-23%
COCCCNCC(O)COc1cccc2[nH]c(C)cc12 (configuration not stated)	27	.	52*	-78	.	-22%
CCCCN(C)C(=O)CCC(=O)Nc1ccc2nc(N3CCN(C)CC3)cc(C)c2c1	-2	.	-34	-7	.	.
